Source: PubChem (National Center for Advancing Translational Sciences (NCATS))
FBPA coupling cs = coupling enzyme interference in Giardia aldolase counter-screen; coupling enzyme system counterscreen, AmpLite Red fluorescence; activity change, negative = inhibition, % at 58.2 µM, hits read low; 0.67% of 290,000 active; AID 2472; in the data active = activity change below about -30%
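Fluorescence at 525 nm excitation and 598 nm emission measured inhibition of the coupled detection system without aldolase. Compounds (at 57.5 uM final) were preincubated 10 min at room temperature with coupling enzyme reagent before a 20 min substrate/AmpLite Red step.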
GoLoco inh red = blocks human Gai1 binding to RGS12 GoLoco peptide, red readout; Potency, µM (doses to about 61.6 µM), most hits filed as inhibitors; Gai1:RGS12 GoLoco peptide FP, rhodamine, 10 min; 0.44% of 230,000 active; P63096; active = well fitted inhibition curve with a large enough effect, not every such curve was filed as active; inactive = no such curve, though single readings can be large or run the other way; note: nearly all actives have a fitted effect of over 30% in size
Sfp inh = blocks B. subtilis Sfp PPTase activity | Q9F4F7 | Biochemical Sfp PPTase activity, qHTS | Potency, µM, actives largely listed as inhibitors | 3.5% of 310,000 active;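 note: the enzyme is Sfp with the accession as filed and its product quenches rhodamine fluorescence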
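Sfp 15 nM + cpd, 15 min RT; start w/ rhodamine-CoA 5 uM, BHQ-2-YbbR 12.5 uM (final); 50 mM Hepes pH 7.6, 10 mM MgCl2, 0.01% NP-40, 0.01% BSA; read 525/598 nm at 0 and 30 min.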
ALDH1A1 block = ALDH1A1 (human) enzyme inhibition; Potency, µM (doses to about 75.3 µM), most hits filed as inhibitors; Purified ALDH1A1, NADH fluorescence, propionaldehyde substrate; 7.3% of 220,000 active; AID 1030; P00352; active = well fitted inhibition curve with a large enough effect, not every such curve was filed as active; inconclusive = small, poorly fitted or top-dose-only effect, or another doubt; inactive = no such curve, though single readings can be large or run the other way
KDM4E inh = inhibitors of human JMJD2E histone demethylase. AID 2147. 1.6% of 230,000 active. JMJD2E catalytic domain, FDH-coupled NADH fluorescence (FDH is formaldehyde dehydrogenase). Potency, µM (series often up to 57.1 µM), actives largely listed as inhibitors. B2RXH2; active = well fitted inhibition curve with a large enough effect, not every such curve was filed as active; inconclusive = small, poorly fitted or top-dose-only effect, or another doubt; inactive = no such curve, though single readings can be large or run the other way; note: nearly all actives have a fitted effect of over 50% in size
Target sequence (B2RXH2 1-337 limits assumed): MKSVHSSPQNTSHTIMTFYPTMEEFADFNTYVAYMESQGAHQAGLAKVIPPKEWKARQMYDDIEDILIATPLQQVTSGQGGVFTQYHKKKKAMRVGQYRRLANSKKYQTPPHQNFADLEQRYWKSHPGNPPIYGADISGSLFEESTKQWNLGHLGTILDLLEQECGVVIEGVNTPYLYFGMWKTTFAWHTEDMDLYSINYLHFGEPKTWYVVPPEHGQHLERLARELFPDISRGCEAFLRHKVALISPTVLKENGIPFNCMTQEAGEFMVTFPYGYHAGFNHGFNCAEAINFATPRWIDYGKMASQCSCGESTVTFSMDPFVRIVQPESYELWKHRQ
NPSR antagonist = neuropeptide S receptor (human) antagonism, cAMP. Q6W5P4. CHO-NPSR cells, cAMP TR-FRET, antagonist mode. Potency, µM (highest dose often 38.3 µM), hits mostly inhibitors. 1% of 220,000 active. AID 1461; note: nearly all actives have a fitted effect of over 50% in size
Each line names hits and unclear results; the compound was inactive in the other large screens. In the library only some 8.5% were active in any assay of this set; here they are far more common. Unless noted, calls come from the whole dose curve; as a rule, active = well fitted curve in the direction sought with a large enough effect; inconclusive = small, poorly fitted or top-dose-only effect, or another doubt; inactive = no such curve, though single readings can be large; an effect the other way counts as inactive or inconclusive.

CS(=O)(=O)c1nc(-c2ccccc2)cc(C(F)(F)F)n1	NPSR antagonist 10µM
CC(C)C[C@H](NC(=O)[C@H](CCC(N)=O)NC(=O)[C@H](CCCCN)NC(=O)[C@H](CCC(N)=O)NC(=O)[C@@H](N)CCC(=O)O)C(=O)N[C@@H](CCC(N)=O)C(=O)O	none (no result: FBPA coupling cs, KDM4E inh, NPSR antagonist)
c1ccc(C2=Nc3ccccc3SC2c2nc3ccccc3[nH]2)cc1 (stereo not drawn)	Sfp inh 40µM, ALDH1A1 block inconclusive, KDM4E inh inconclusive
COc1cc(OC)c(S(=O)(=O)N2CCCCC2)cc1S(=O)(=O)N1CCCCC1	ALDH1A1 block 3.55µM
O=C(OCC(=O)N1CCc2ccccc21)c1ccc[n+]([O-])c1	none
Cc1cc(NC(=O)c2cnn3c(C(F)F)cc(C4CC4)nc23)no1	ALDH1A1 block 5µM
COC(CNC(=O)C1CCN(C(=O)c2cc3oc(C)cc3n2Cc2c(F)cccc2Cl)CC1)OC	Sfp inh 44.7µM, ALDH1A1 block inconclusive, KDM4E inh inconclusive
O=C(NCC1CCCO1)c1cc2ccccc2oc1=O (stereo not drawn)	ALDH1A1 block inconclusive, KDM4E inh inconclusive
Cc1ccccc1N1C(=O)CC2(CCCC2)CC1=O	none
COC(=O)c1c(NC(=O)Cn2cnc([N+](=O)[O-])n2)sc2c1CCC(C)C2 (stereo not drawn)	Sfp inh 32µM
Cc1cccc(OCCN2CSC(=S)N(C)C2)c1	ALDH1A1 block inconclusive
COc1cc2c(cc1NC(=O)CSc1nnc(Cc3cccs3)n1Cc1ccco1)oc1ccccc12	ALDH1A1 block 5µM, NPSR antagonist inconclusive
CC(c1ccccc1)N1CCN(C(=O)CCl)CC1 (stereo not drawn)	ALDH1A1 block 0.45µM
CC(C(=O)c1ccccc1)[n+]1cccc(C(N)=O)c1 (stereo not drawn)	none
CCNC(=S)NC(=NCc1cccnc1)Nc1nc(C)cc(C)n1	Sfp inh 25µM (no result: GoLoco inh red, ALDH1A1 block, KDM4E inh, NPSR antagonist)
Cc1nc2ccc(C(=O)OCc3ccccc3Br)cc2nc1C	none
COc1cc2nc(Nc3ccc(C)c(Cl)c3)nc(N)c2cc1OC	Sfp inh 45µM (no result: GoLoco inh red, ALDH1A1 block, KDM4E inh, NPSR antagonist)
COc1cc2c(cc1NC(=O)CSc1ccc(C)cc1)oc1ccccc12	KDM4E inh inconclusive
Cc1ccc(/C=C2\C(=O)NC(=O)N2C)o1	Sfp inh 39.8µM (no result: GoLoco inh red, ALDH1A1 block, KDM4E inh, NPSR antagonist)
CCc1ccccc1NC(=S)NCC1CCN(c2ccc(OC)cc2)C1 (stereo not drawn)	none (no result: ALDH1A1 block)
O=[N+]([O-])c1ccccc1S(=O)(=O)N1CCN(Cc2cc3c(cc2O)OCO3)CC1	ALDH1A1 block 1.89µM
Cc1ccc(/C=C2/SC(=O)NC2=S)o1	GoLoco inh red 5.01µM, Sfp inh 22.4µM, ALDH1A1 block 14.1µM, KDM4E inh inconclusive, NPSR antagonist 12.6µM
Cc1ccc(C(=O)C2CCN(C(=S)NCCCOC(C)C)CC2)cc1	none (no result: GoLoco inh red, ALDH1A1 block, KDM4E inh, NPSR antagonist)
CCOC(=O)c1c(NC(=O)CSc2nnc(CNc3ccc(F)cc3)o2)sc(C)c1C	ALDH1A1 block inconclusive, NPSR antagonist inconclusive
O=S(=O)(NC(=S)NC1CCCCC1)c1cccs1	Sfp inh inconclusive, ALDH1A1 block 5.6µM
S=C(NCc1ccco1)N1CCC(c2nc3ccccc3o2)CC1	ALDH1A1 block inconclusive
CCC(=O)OCN1C(=O)C=CC1=O	ALDH1A1 block 1µM (no result: FBPA coupling cs, Sfp inh, KDM4E inh, NPSR antagonist)
CNC(=S)N1CCN(C(c2ccccc2)c2ccccc2)CC1	ALDH1A1 block 2µM
CCn1c(C(=O)NCCCc2ccccc2)cc2sccc21	none
Nc1nnc(SCCN2C(=O)c3ccccc3C2=O)s1	none
CCSC1=NC2(CCCCC2)Nc2sc3c(c21)CCCC3	Sfp inh 39.8µM, ALDH1A1 block 7.08µM, KDM4E inh inconclusive, NPSR antagonist inconclusive
O=C(CSc1ncn[nH]1)NC12CC3CC(CC(C3)C1)C2	none
Oc1cccc2c(NC(=S)Nc3ccc(SC(F)F)cc3)cccc12	FBPA coupling cs -43.5, Sfp inh inconclusive, ALDH1A1 block inconclusive, KDM4E inh inconclusive, NPSR antagonist inconclusive
CCN(CC)S(=O)(=O)c1ccc(N2CCOCC2)c(NC(=O)COc2ccccc2)c1	ALDH1A1 block 0.224µM, KDM4E inh inconclusive
